# Active and inactive are the calls of the source. Rule for the calls: active = hit-call score of the fitted dose curve at least 0.9, where 1 is the maximum; inactive = score below 0.9.
# Key:
# [1] = read-out: Interleukin-6 (IL6), IL6 (gene 3569); test: BSK_CASM3C_IL6: BioMAP Diversity Plus: CASM3C Assay for Interleukin-6 (IL6) Biomarker Activity for (AID 2283040); details: primary human coronary artery smooth muscle cells; actives raise or lower the signal
# [2] = read-out: Tissue plasminogen activator (tPA), PLAT (gene 5327); test: BSK_BE3C_tPA: BioMAP Diversity Plus: BE3C Assay for Tissue plasminogen activator (tPA) Biomarker Activity (AID 2283041); details: primary human bronchial epithelial cells; actives raise or lower the signal;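 note: tPA level quantified by ELISA one day after compound addition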
# Summary of the method: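 ELISA read-out of tPA on human primary bronchial epithelial cells, 24 h post-dosing; bidirectional fit vs DMSO negative control/baseline.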
# [3] = read-out: Interleukin-8 (IL8), CXCL8 (gene 3576); test: BSK_CASM3C_IL8: BioMAP Diversity Plus: CASM3C Assay for Interleukin-8 (IL8) Biomarker Activity (AID 2283042); details: primary human coronary artery smooth muscle cells; actives raise or lower the signal;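 note: IL-8 protein level quantified by ELISA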
# [4] = read-out: Human Leukocyte Antigen - DR isotype (HLADR), HLA-DRA (gene 3122); test: BSK_CASM3C_HLADR: BioMAP Diversity Plus: CASM3C Assay for Human Leukocyte Antigen - DR isotype (HLADR) Biomarker Activity (AID 2283043); details: primary human coronary artery smooth muscle cells; actives raise or lower the signal;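 note: cell-surface HLA-DR protein level quantified by ELISA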
# [5] = read-out: Macrophage colony-stimulating factor (MCSF), CSF1 (gene 1435); test: BSK_CASM3C_MCSF: BioMAP Diversity Plus: CASM3C Assay for Macrophage colony-stimulating factor (MCSF) Biomarker Activity (AID 2283044); details: primary human coronary artery smooth muscle cells; actives raise or lower the signal;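 note: M-CSF protein amount quantified by ELISA after 24 h exposure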
# [6] = read-out: Low-density lipoprotein receptor (LDLR), LDLR (gene 3949); test: BSK_CASM3C_LDLR: BioMAP Diversity Plus: CASM3C Assay for Low-density lipoprotein receptor (LDLR) Biomarker Activity (AID 2283045); details: primary human coronary artery smooth muscle cells; actives raise or lower the signal;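 note: LDLR protein level on the cell surface quantified by ELISA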
# [7] = read-out: Monocyte Chemoattractant Protein-1 (MCP1), CCL2 (gene 6347); test: BSK_CASM3C_MCP1: BioMAP Diversity Plus: CASM3C Assay for Monocyte Chemoattractant Protein-1 (MCP1) Biomarker Activity (AID 2283046); details: primary human coronary artery smooth muscle cells; actives raise or lower the signal;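 note: MCP-1 level quantified by ELISA 24 h after dosing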
# [8] = BSK_CASM3C_Proliferation: Cell Proliferation Assessment in the BioMAP Diversity Plus: CASM3C Assay (AID 2283047); details: primary human coronary artery smooth muscle cells;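 note: sulforhodamine B total protein stain as relative cell number at 560 nm; sub-confluent cells exposed 48 h before staining; fitted both ways against DMSO so gain or loss of cell number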
# [9] = read-out: Monokine induced gamma interferon (MIG), CXCL9 (gene 4283); test: BSK_CASM3C_MIG: BioMAP Diversity Plus: CASM3C Assay for Monokine induced gamma interferon (MIG) Biomarker Activity (AID 2283048); details: primary human coronary artery smooth muscle cells; actives raise or lower the signal;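 note: MIG protein level measured by ELISA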
# [10] = read-out: serum amyloid A (SAA), SAA1 (gene 6288); test: BSK_CASM3C_SAA: BioMAP Diversity Plus: CASM3C Assay for serum amyloid A (SAA) Biomarker Activity (AID 2283049); details: primary human coronary artery smooth muscle cells; actives raise or lower the signal;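 note: SAA protein level quantified by ELISA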
# [11] = BSK_CASM3C_SRB: Viability Assessment in the BioMAP Diversity Plus: CASM3C Assay (AID 2283050); details: primary human coronary artery smooth muscle cells;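 note: total protein by SRB staining as cytotoxicity measure in parallel cultures; cells exposed to compound for 24 h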
# [12] = read-out: Thrombomodulin, THBD (gene 7056); test: BSK_CASM3C_Thrombomodulin: BioMAP Diversity Plus: CASM3C Assay for Thrombomodulin Biomarker Activity (AID 2283051); details: primary human coronary artery smooth muscle cells; actives raise or lower the signal;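 note: thrombomodulin protein level measured by ELISA 24 h after dosing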
# [13] = read-out: Tissue Factor, F3 (gene 2152); test: BSK_CASM3C_TissueFactor: BioMAP Diversity Plus: CASM3C Assay for Tissue Factor Biomarker Activity (AID 2283052); details: primary human coronary artery smooth muscle cells; actives raise or lower the signal;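 note: cell surface tissue factor protein level read by ELISA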
# [14] = read-out: Interferon-gamma inducible Protein 10 (IP10), CXCL10 (gene 3627); test: BSK_hDFCGF_IP10: BioMAP Diversity Plus: hDFCGF Assay for Interferon-gamma inducible Protein 10 (IP10) Biomarker Activity (AID 2283053); details: primary human foreskin fibroblasts; actives raise or lower the signal
# Summary of the method: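 ELISA read-out of IP-10 (CXCL10) from primary human skin fibroblasts, 24 h after compound addition. Gain or loss of signal versus DMSO baseline, bidirectional curve fitting.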
# [15] = read-out: Urokinase-type plasminogen activator receptor (uPAR), PLAUR (gene 5329); test: BSK_CASM3C_uPAR: BioMAP Diversity Plus: CASM3C Assay for Urokinase-type plasminogen activator receptor (uPAR) Biomarker Activity (AID 2283054); details: primary human coronary artery smooth muscle cells; actives raise or lower the signal;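 note: cell-surface uPAR protein level quantified by ELISA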
# [16] = read-out: Vascular cell adhesion molecule 1 (VCAM1), VCAM1 (gene 7412); test: BSK_CASM3C_VCAM1: BioMAP Diversity Plus: CASM3C Assay for Vascular cell adhesion molecule 1 (VCAM1) Biomarker Activity (AID 2283055); details: primary human coronary artery smooth muscle cells; actives raise or lower the signal;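 note: VCAM-1 protein level quantified by ELISA on the cells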
# [17] = read-out: Collagen III, COL3A1 (gene 1281); test: BSK_hDFCGF_CollagenIII: BioMAP Diversity Plus: hDFCGF Assay for Collagen III Biomarker Activity (AID 2283056); details: primary human foreskin fibroblasts; actives raise or lower the signal
# Summary of the method: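 Cells: human foreskin fibroblasts, primary. Dosing followed by 24 h incubation, then ELISA for collagen III. Both increases and decreases scored relative to DMSO.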
# [18] = read-out: Epidermal growth factor receptor (EGFR), EGFR (gene 1956); test: BSK_hDFCGF_EGFR: BioMAP Diversity Plus: hDFCGF Assay for Epidermal growth factor receptor (EGFR) Biomarker Activity (AID 2283057); details: primary human foreskin fibroblasts; actives raise or lower the signal
# Summary of the method: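 ELISA readout of EGFR on human dermal fibroblasts (primary foreskin cells), 24 h post-dosing; bidirectional curve fit vs DMSO baseline, gain or loss of signal scored.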
# [19] = read-out: Interleukin-8 (IL8), CXCL8 (gene 3576); test: BSK_hDFCGF_IL8: BioMAP Diversity Plus: hDFCGF Assay for Interleukin-8 (IL8) Biomarker Activity (AID 2283058); details: primary human foreskin fibroblasts; actives raise or lower the signal
# Summary of the method: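 IL-8 levels from compound-treated primary human fibroblasts were read by ELISA at 24 h, with DMSO serving as baseline for bidirectional fitting.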
# [20] = BSK_hDFCGF_Proliferation: Cell Proliferation Assessment in the BioMAP Diversity Plus: hDFCGF Assay (AID 2283059); details: primary human foreskin fibroblasts;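 note: curves fitted for both rise and fall of signal versus DMSO baseline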
# Summary of the method: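 This proliferation readout used SRB total-protein staining of human foreskin fibroblasts […], normalized to DMSO with bidirectional curve fitting.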
structure (smiles),measurement,setting,value
CCCCCCCCN(C)C,outcome,[1],inactive
same,outcome,[2],inactive
same,outcome,[3],inactive
same,outcome,[4],inactive
same,outcome,[5],inactive
same,outcome,[6],inactive
same,outcome,[7],inactive
same,outcome,[8],inactive
same,outcome,[9],inactive
same,outcome,[10],inactive
same,outcome,[11],inactive
same,outcome,[12],inactive
same,outcome,[13],inactive
same,outcome,[14],inactive
same,outcome,[15],inactive
same,outcome,[16],inactive
same,outcome,[17],inactive
same,outcome,[18],inactive
same,outcome,[19],inactive
same,outcome,[20],inactive
CC(C)CC(C)O (stereo not given),outcome,[1],inactive
same,outcome,[2],inactive
same,outcome,[3],inactive
same,outcome,[4],inactive
same,outcome,[5],inactive
same,outcome,[6],inactive
same,outcome,[7],inactive
same,outcome,[8],inactive
same,outcome,[9],inactive
same,outcome,[10],inactive
same,outcome,[11],inactive
same,outcome,[12],inactive
same,outcome,[13],inactive
same,outcome,[14],inactive
same,outcome,[15],inactive
same,outcome,[16],inactive
same,outcome,[17],inactive
same,outcome,[18],inactive
same,outcome,[19],inactive
same,outcome,[20],inactive
O=C(O)c1cccc(C[C@@H]2COc3ccc(OCc4nc5cc(F)ccc5s4)cc3[C@@H]2O)c1,outcome,[1],inactive
same,outcome,[2],inactive
same,outcome,[3],inactive
same,outcome,[4],inactive
same,outcome,[5],inactive
same,outcome,[6],inactive
same,outcome,[7],inactive
same,AC50,[8],12.9 µM (active)
same,outcome,[9],inactive
same,outcome,[10],inactive
same,outcome,[11],inactive
same,outcome,[12],inactive
same,outcome,[13],inactive
same,outcome,[14],inactive
same,outcome,[15],inactive
same,outcome,[16],inactive
same,outcome,[17],inactive
same,outcome,[18],inactive
same,outcome,[19],inactive
same,outcome,[20],inactive
OCc1c[nH]c2ccccc12,outcome,[1],inactive
same,outcome,[2],inactive
same,outcome,[3],inactive
same,outcome,[4],inactive
same,outcome,[5],inactive
same,outcome,[6],inactive
same,outcome,[7],inactive
same,outcome,[8],inactive
same,outcome,[9],inactive
same,outcome,[10],inactive
same,outcome,[11],inactive
same,AC50,[12],0.184 µM (active)
same,outcome,[13],inactive
same,outcome,[14],inactive
same,outcome,[15],inactive
same,outcome,[16],inactive
same,outcome,[17],inactive
same,outcome,[18],inactive
same,outcome,[19],inactive
same,AC50,[20],23.8 µM (active)
C[C@@H](Oc1ccc(CNC(=O)c2cccnc2Oc2ccc3c(c2)OCO3)c(F)c1)C(=O)O,outcome,[1],inactive
same,outcome,[2],inactive
same,outcome,[3],inactive
same,outcome,[4],inactive
same,outcome,[5],inactive
same,outcome,[6],inactive
same,outcome,[7],inactive
same,outcome,[8],inactive
same,outcome,[9],inactive
same,outcome,[10],inactive
same,outcome,[11],inactive
same,outcome,[12],inactive
same,outcome,[13],inactive
same,outcome,[14],inactive
same,outcome,[15],inactive
same,outcome,[16],inactive
same,outcome,[17],inactive
same,outcome,[18],inactive
same,outcome,[19],inactive
same,outcome,[20],inactive
CCn1nc(C)c2c1C(=O)NCC(c1ccc(O)cc1)=N2,outcome,[1],inactive
same,outcome,[2],inactive
same,outcome,[3],inactive
same,outcome,[4],inactive
same,AC50,[5],2.51 µM (active)
same,outcome,[6],inactive
same,outcome,[7],inactive
same,AC50,[8],10 µM (active)
same,outcome,[9],inactive
same,outcome,[10],inactive
same,outcome,[11],inactive
same,outcome,[12],inactive
same,outcome,[13],inactive
same,outcome,[14],inactive
same,AC50,[15],8.18 µM (active)
same,outcome,[16],inactive
same,outcome,[17],inactive
same,outcome,[18],inactive
same,outcome,[19],inactive
same,AC50,[20],11 µM (active)
OCc1ccccc1,outcome,[1],inactive
same,outcome,[2],inactive
same,outcome,[3],inactive
same,outcome,[4],inactive
same,outcome,[5],inactive
same,outcome,[6],inactive
same,outcome,[7],inactive
same,outcome,[8],inactive
same,outcome,[9],inactive
same,outcome,[10],inactive
same,outcome,[11],inactive
same,outcome,[12],inactive
same,outcome,[13],inactive
same,outcome,[14],inactive
same,outcome,[15],inactive
same,outcome,[16],inactive
same,outcome,[17],inactive
same,outcome,[18],inactive
same,outcome,[19],inactive
same,outcome,[20],inactive

# From PubChem BioAssay (EPA / NIEHS)
